Tested on: Vero E6 infected with SARS-CoV-2
Assay: inhibition of SARS-CoV-2 cytopathic effect; higher = more antiviral protection, active = above 15
Settings: 48 h

Measured: inhibition of SARS-CoV-2 cytopathic effect

COCCNC(=O)Cn1cnc([N+](=O)[O-])n1 [sanazole]
inactive: 1 nM -0.19% | 8.33 nM 0.45% | 100 nM -0.68% | 833.33 nM -0.43% | 10000 nM -3%

O=C1CCCC(=O)C1C(=O)c1ccc(C(F)(F)F)cc1[N+](=O)[O-] [nitisinone]
inactive: 1 nM 0.39% | 8.33 nM 0.93% | 100 nM -0.21% | 833.33 nM 0.01% | 10000 nM -1.34%

CC(N)C12CC3CC(CC(C3)C1)C2 (stereo not given) [rimantadine]
inactive: 1 nM -2.29% | 8.33 nM -2.48% | 100 nM -4.1% | 833.33 nM -5.56% | 10000 nM -5.71%

O=C(OOC(=O)c1ccccc1)c1ccccc1 [benzoyl-peroxide]
inactive: 1 nM 2.98% | 8.33 nM 2.38% | 100 nM -1.92% | 833.33 nM -1.86% | 10000 nM -0.05%

CCOC(=O)C1=C[C@@H](OC(CC)CC)[C@H](NC(C)=O)[C@@H](N)C1 [oseltamivir-phosphate]
inactive: 1 nM -2.66% | 8.33 nM -6.65% | 100 nM -4.22% | 833.33 nM -6.18% | 10000 nM 0.67%

CN1CC[C@@H](NC(=O)Nc2ccc(C#N)cc2)C[C@@H]1c1nc2ccccc2[nH]1 [glasdegib]
inactive: 1 nM 2.8% | 8.33 nM 1.32% | 100 nM 1.05% | 833.33 nM -0.41% | 10000 nM 1.71%

CCCCc1ncc(/C=C(\Cc2cccs2)C(=O)O)n1Cc1ccc(C(=O)O)cc1 [eprosartan]
inactive: 1 nM -1.35% | 8.33 nM -0.99% | 100 nM -0.35% | 833.33 nM -0.6% | 10000 nM 2.22%

— the supplement of paper PMC13380429
